Results on one molecule are retold here after PubChem BioAssay (EPA / NIEHS).

The target of this assay is human Androgen Receptor (AR), AR (gene 367) (UniProt P10275). The assay is described as follows: ATG_hAR_XSP1: Attagene TRANS-FACTORIAL Multi-Species (XSP1) HepG2 Assay for human Androgen Receptor (AR) (AID 2283785). The method, then: ATG_XSP1_multi-species_TRANS is a cell-based, multiplexed assay created by modifying the existing Attagene TRANS-FACTORIAL system to include a panel of nuclear receptors from some or all the following species: human (Homo sapiens), mouse (Mus musculus), frog (Xenopus laevis), zebrafish (Danio rerio), chicken (Gallus gallus), and turtle (Chrysemys picta). The ECOTOX-FACTORIAL format uses HepG2, a human liver cell line, with measurements taken at 24 hours after chemical dosing in a 24-well plate. Xsp1 included 3 nM 6-alpha-fluorotestosterone to partially stimulate the androgen receptor.ATG_hAR_XSP1 is one of 29 assay components measured or calculated from the ATG_XSP1_multi-species_TRANS assay. It is designed to make measurements of mRNA induction, a form of inducible reporter, as detected with fluorescence intensity signals by Reverse transcription polymerase chain reaction (RT-PCR) and Capillary electrophoresis technology.The assay endpoint ATG_hAR_XSP1 was analyzed in the positive analysis fitting direction relative to DMSO as the negative control and baseline of activity. […] Furthermore, this assay endpoint can be referred to as a primary readout, because this assay has produced multiple assay endpoints where this one serves a reporter gene function. […]

Molecules are shown by their SMILES. Records with an inconclusive call do not appear. The source made the active and inactive calls. How the source made its calls: active means hit-call score of the fitted dose curve at least 0.9, where 1 is the maximum; inconclusive means response in the unintended direction; inactive means score below 0.9.

Chain of human Androgen Receptor (AR), AR (gene 367) (P10275 whole entry, looked up): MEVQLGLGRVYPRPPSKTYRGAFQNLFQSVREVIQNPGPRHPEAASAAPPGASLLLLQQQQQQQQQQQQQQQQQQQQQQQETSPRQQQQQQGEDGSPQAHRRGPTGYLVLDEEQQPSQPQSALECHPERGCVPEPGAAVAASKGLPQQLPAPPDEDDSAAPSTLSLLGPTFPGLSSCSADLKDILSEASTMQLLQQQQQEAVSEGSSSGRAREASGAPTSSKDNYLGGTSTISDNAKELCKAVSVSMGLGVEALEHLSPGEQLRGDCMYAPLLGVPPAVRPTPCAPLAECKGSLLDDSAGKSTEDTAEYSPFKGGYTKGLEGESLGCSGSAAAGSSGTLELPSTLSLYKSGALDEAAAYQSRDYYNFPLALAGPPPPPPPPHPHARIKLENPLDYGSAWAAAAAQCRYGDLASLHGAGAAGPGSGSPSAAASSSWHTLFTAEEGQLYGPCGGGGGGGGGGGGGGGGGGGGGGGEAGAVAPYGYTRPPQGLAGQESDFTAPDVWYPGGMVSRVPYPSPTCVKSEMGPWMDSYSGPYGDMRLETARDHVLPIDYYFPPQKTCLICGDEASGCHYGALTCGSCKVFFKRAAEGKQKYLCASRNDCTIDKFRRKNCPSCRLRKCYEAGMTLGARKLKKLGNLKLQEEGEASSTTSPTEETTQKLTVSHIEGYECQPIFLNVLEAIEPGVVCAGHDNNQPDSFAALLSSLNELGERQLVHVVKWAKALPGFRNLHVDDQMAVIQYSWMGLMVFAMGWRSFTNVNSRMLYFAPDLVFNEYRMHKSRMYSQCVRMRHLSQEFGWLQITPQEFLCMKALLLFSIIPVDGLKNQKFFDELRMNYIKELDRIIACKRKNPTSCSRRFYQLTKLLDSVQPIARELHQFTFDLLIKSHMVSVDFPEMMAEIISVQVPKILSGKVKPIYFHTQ

In the case of `CO/C=C(/C(=O)OC)c1ccccc1Oc1cc(Oc2ccccc2C#N)ncn1`, the result was inactive.
